PubChem BioAssay
Activity calls are given as the source filed them. Unless noted, no rule for the calls is given here.

Experiments:
[1] = anti-His antibody binders, primary screen, artefact control for SMM control protein annotation, biochemical, small-molecule microarray, 635 nm fluorescence (AID 1128); details: anti-His Alexa647 antibody binding, higher = more signal;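 also: score merges feature fluorescence with signal-to-noise for each printed compound spot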
[2] = test system: Human papillomavirus type 1a E7 protein (residues 1-88); assay: HPV1a E7 small-molecule binders, primary screen, biochemical, small-molecule microarray, residues 1-88, 635 nm (AID 1129); details: small-molecule microarray binding, fluorescence 635 nm; higher = more signal
[3] = target: Focal adhesion kinase 1 (Homo sapiens) (UniProt Q05397); assay: small-molecule microarray binders of FAK, primary screen, biochemical, 635/667 nm fluorescence, BSA, DTT (AID 1130); details: PTK2 binding, 635 nm fluorescence, higher = more signal;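 also: composite of spot emission at 667 nm and signal to noise over triplicate slides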
[4] = test system: Fibrinogen (Alexa647-labelled); assay: fibrinogen binders on compound microarrays, profiling panel, artefact control for SMM control-protein annotation, biochemical, small-molecule microarray, 635/667 nm fluorescence (AID 1131); details: fibrinogen-A647 binding fluorescence, higher = more signal;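 also: z-score merges 667 nm fluorescence with per-spot signal-to-noise over triplicate slides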
[5] = target: Follistatin (Homo sapiens) (UniProt P19883); assay: follistatin binders on small-molecule microarrays, primary screen, biochemical, small-molecule microarray, 635/667 nm fluorescence (AID 1132); details: FST binding, 635 nm fluorescence, higher = more signal
[6] = target: Fibroblast growth factor 2 (Homo sapiens) (UniProt P09038); assay: FGF2 binders on small-molecule microarrays, primary screen, biochemical, small-molecule microarray, 635/667 nm fluorescence (AID 1133); details: small-molecule microarray binding, FGF2, fluorescence 635/667; higher = more signal
[7] = mitochondrial membrane potential change in A549 cells, profiling panel, cell-based, JC-1 fluorescence, basal, 24 h, 100 nL (AID 1138); details: higher = more signal;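 also: A549 lung adenocarcinoma cells under basal conditions with no added stimulus; test concentration not given here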
Lefty1 = Lefty1 binders on small-molecule microarrays, primary screen, biochemical, small-molecule microarray, 635/667 nm fluorescence (AID 1139); details: small-molecule microarray binding, fluorescence 635/667; higher = more signal
[8] = test system: wheat germ agglutinin (Triticum aestivum), Alexa647-labelled; assay: wheat germ agglutinin binders on compound microarrays, profiling panel, artefact control for SMM control-protein annotation, biochemical, small-molecule microarray, 635/667 nm fluorescence (AID 1140); details: WGA-A647 binding, 635 nm fluorescence, higher = more signal;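 also: score merges 667 nm feature emission with signal to noise over triplicate slides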
[9] = target: Luciferin 4-monooxygenase (Photinus pyralis) (UniProt P08659); assay: firefly luciferase enzyme inhibitors, primary screen, biochemical, luminescence, purified enzyme, 2006 set (AID 1141); details: SteadyGlo luminescence, 30 min, higher = more signal, called active from +8 up or from −8 down;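 also: cell-free assay with purified firefly luciferase at 100 ng per well in PBS; test concentration not given here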
[10] = test system: Wnt5a (protein binding on small-molecule microarray); assay: Wnt5a binders on small-molecule microarray, primary screen, biophysical, 635/667 nm fluorescence (AID 1142); details: 635 nm fluorescence, higher = more signal;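 also: fluorescence read at 667 nm with signal to noise per printed feature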
[11] = cell viability in Huh7 cells, primary screen, cytotoxicity control for HCV replication inhibitor project, CellTiter-Glo luminescence, basal, 48 h (AID 1143); details: Huh7 HCV replicon, higher = more signal, called active from +8 up or from −8 down;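 also: Huh7 hepatoma cells carrying a hepatitis C replication reporter with no stimulus; test concentration not given here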
[12] = P. aeruginosa biofilm formation inhibitors, primary screen, PAO1 strain, BacTiter-Glo luminescence, LB-PBS (AID 1144); details: 12 h, higher = more signal
[13] = CREB reporter modulators without forskolin, primary screen, cell-based, PC12, CRE-LacZ reporter, unstimulated (AID 1145); details: no forskolin, luminescence, 4.5 h, higher = more signal, called active from +8 up or from −8 down
[14] = CREB reporter modulators under forskolin, primary screen, cell-based, PC12, CRE-LacZ reporter, forskolin-stimulated (AID 1146); details: luminescence, 4.5 h, higher = more signal, called active from +8 up or from −8 down;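 also: PC12 cells with 6xCRE LacZ reporter stimulated by forskolin 10 µM; beta-galactosidase reporter signal reflecting CREB driven transcription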
[15] = target: Streptavidin (Streptomyces avidinii) (UniProt P22629); assay: streptavidin binders on small-molecule microarray, primary screen, artefact control for SMM compound annotation, biophysical, 635/667 nm fluorescence (AID 1147); details: streptavidin binding, higher = more signal;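 also: signal reflects streptavidin binding to arrayed compounds as a control protein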
[16] = small-molecule binders of probe aInhba, primary screen, biochemical, small-molecule microarray, 635/667 nm fluorescence (AID 1148); details: higher = more signal;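 also: score merges 667nm spot fluorescence with signal-to-noise for antibody binding to printed compounds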
Torsin-1A (Homo sapiens) [17] = target: Torsin-1A (Homo sapiens) (UniProt O14656); assay: torsin A binders from cell lysate, primary screen, small-molecule microarray, wild-type, 635/667 nm (AID 1149); details: COS7 hTOR1A-WT lysate, 635 nm fluorescence, higher = more signal
Torsin-1A (Homo sapiens) [18] = target: Torsin-1A (Homo sapiens) (UniProt O14656); assay: small-molecule binders of mutant TOR1A in lysate, primary screen, cell lysate, small-molecule microarray, COS7 lysate, 635/667 nm fluorescence (AID 1150); details: COS7 hTOR1A mutant lysate, 635 nm fluorescence, higher = more signal;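 also: score pools 667 nm emission and signal to noise measuring lysate protein binding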
[19] = test system: Sonic hedgehog protein (Shh); assay: small-molecule binders of Shh protein, primary screen, biochemical, small-molecule microarray, 635/667 nm fluorescence (AID 1151); details: small-molecule microarray binding, 635 nm fluorescence; higher = more signal;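 also: Shh protein binding to compounds spotted on small-molecule microarray slides; score combines spot fluorescence intensity with signal-to-noise across triplicate slides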

Fibroblast growth factor 2 (Homo sapiens), sequence (P09038 whole entry, looked up): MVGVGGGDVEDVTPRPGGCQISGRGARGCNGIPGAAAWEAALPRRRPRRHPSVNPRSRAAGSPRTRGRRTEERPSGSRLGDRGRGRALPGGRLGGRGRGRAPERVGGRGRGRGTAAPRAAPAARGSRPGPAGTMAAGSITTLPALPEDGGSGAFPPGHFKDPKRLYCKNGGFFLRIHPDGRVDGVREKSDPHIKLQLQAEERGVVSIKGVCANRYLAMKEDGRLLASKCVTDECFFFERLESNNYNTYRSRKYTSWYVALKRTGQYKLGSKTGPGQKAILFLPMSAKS
Luciferin 4-monooxygenase (Photinus pyralis), sequence (P08659 whole entry, looked up): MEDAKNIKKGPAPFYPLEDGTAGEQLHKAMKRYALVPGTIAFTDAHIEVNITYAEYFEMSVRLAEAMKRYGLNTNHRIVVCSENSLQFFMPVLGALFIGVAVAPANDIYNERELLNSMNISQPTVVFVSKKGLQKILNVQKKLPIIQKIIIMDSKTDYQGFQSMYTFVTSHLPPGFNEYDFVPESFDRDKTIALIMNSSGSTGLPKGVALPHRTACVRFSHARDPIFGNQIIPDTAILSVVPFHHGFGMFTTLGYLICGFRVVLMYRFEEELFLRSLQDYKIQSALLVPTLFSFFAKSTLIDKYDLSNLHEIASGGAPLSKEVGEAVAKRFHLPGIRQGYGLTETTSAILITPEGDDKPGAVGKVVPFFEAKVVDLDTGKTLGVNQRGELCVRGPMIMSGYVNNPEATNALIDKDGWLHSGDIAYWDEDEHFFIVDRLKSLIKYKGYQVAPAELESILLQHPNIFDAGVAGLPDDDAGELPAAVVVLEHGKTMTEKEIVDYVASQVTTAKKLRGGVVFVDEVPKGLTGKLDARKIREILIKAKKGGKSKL
Focal adhesion kinase 1 (Homo sapiens), sequence (Q05397 whole entry, looked up): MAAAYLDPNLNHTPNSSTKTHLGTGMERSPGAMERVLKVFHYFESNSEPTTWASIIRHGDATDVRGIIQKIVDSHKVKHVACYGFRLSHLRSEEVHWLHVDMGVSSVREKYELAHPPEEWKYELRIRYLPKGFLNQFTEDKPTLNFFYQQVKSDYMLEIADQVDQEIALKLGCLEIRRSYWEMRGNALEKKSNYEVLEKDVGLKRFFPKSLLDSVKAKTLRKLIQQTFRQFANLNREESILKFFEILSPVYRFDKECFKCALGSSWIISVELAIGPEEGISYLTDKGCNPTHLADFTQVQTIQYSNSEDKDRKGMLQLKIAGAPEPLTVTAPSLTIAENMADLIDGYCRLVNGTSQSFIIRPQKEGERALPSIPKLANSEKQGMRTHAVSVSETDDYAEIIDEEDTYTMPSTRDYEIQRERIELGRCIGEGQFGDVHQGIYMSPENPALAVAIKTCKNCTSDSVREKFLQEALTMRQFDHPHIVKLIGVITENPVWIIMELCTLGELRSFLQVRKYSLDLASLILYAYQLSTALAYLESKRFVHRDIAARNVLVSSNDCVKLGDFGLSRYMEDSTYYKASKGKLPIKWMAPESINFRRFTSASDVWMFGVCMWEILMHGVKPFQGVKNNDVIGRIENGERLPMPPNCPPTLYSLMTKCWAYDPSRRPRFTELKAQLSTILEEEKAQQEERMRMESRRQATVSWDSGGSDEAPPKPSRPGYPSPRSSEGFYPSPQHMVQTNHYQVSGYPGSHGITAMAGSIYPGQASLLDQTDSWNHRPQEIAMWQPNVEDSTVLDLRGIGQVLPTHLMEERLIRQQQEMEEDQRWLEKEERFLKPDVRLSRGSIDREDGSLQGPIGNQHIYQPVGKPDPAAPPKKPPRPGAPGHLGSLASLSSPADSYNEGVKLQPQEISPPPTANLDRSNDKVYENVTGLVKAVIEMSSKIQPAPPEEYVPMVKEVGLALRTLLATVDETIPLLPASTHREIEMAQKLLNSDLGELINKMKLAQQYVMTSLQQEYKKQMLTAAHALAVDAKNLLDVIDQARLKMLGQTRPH
Follistatin (Homo sapiens), sequence (P19883 whole entry, looked up): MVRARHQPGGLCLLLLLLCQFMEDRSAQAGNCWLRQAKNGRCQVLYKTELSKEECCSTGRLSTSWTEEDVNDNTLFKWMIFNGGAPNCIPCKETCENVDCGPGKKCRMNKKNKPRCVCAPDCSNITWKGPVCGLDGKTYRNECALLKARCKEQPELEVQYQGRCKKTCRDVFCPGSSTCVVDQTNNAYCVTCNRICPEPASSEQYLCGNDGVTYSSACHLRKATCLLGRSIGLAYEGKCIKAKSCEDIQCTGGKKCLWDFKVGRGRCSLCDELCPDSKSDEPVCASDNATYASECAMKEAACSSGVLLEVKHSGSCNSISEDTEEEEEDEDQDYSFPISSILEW
Torsin-1A (Homo sapiens), sequence (O14656 whole entry, looked up): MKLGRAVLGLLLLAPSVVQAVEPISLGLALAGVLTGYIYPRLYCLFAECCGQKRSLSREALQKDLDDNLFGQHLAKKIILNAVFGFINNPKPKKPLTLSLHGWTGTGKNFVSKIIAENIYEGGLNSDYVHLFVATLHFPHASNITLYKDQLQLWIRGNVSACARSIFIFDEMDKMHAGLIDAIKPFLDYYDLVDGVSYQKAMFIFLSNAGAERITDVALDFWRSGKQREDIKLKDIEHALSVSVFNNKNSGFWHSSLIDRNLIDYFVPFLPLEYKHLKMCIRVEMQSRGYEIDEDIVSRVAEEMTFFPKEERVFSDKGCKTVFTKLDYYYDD
Streptavidin (Streptomyces avidinii), sequence (P22629 whole entry, looked up): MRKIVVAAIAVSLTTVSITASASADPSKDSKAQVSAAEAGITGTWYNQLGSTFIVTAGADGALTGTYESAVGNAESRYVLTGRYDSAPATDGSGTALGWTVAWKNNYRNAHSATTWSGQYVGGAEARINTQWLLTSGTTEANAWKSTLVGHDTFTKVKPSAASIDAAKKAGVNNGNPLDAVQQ

Row | Structure (SMILES) | composite z-score [1] | composite z-score [2] | composite z-score [3] | composite z-score [4] | composite z-score [5] | composite z-score [6] | z-score [7] | composite z-score (Lefty1) | composite z-score [8] | z-score [9] | composite z-score [10] | z-score [11] | z-score [12] | z-score [13] | z-score [14] | composite z-score [15] | composite z-score [16] | composite z-score (Torsin-1A (Homo sapiens) [17]) | composite z-score (Torsin-1A (Homo sapiens) [18]) | composite z-score [19]
1 | O=C1NCC(=O)N2[C@@H]1C[C@@H](C(=O)O)[C@H]2c1ccc(O)cc1 | 3.15 | 1.19 | 0.278 | 0.8 | 1.38 | 1.9 | 0.563 | 1.56 | 0.255 | -0.504 (inactive) | 0.27 | -0.286 (inactive) | -0.611 (inactive) | 0.0084 (inactive) | 0.622 (inactive) | 0.237 | 0.0104 | 1.13 | 2.29 | 2.01
2 | CN1C2C=C(CCCO)C(C3C(=O)N(C(N)=O)C(=O)C32)C1c1cccs1 (stereo not given) | 0.738 | 0.151 | -0.111 | -0.451 | 0.044 | -0.22 | -0.405 | 0.38 | -0.303 | -0.655 (inactive) | 2.03 | 0.148 (inactive) | 0.628 (inactive) | -1.09 (inactive) | -0.23 (inactive) | 0.0783 | -0.0963 | 0.21 | 0.429 | 0.279
3 | O=C(O)[C@]1(Cc2ccccc2)N=C(c2ccc(OCCCO)cc2)O[C@@H]1c1ccccc1 | 1.03 | -0.0591 | 0.136 | -0.0288 | -0.431 | -0.846 | -0.069 | -0.296 | -0.218 | 0.779 (inactive) | -0.159 | -1.14 (inactive) | 0.534 (inactive) | -0.445 (inactive) | -0.471 (inactive) | -0.423 | -0.119 | -0.639 | -0.411 | -1.78
4 | CC(C)CN1C(=O)[C@@]2(Cc3ccccc31)c1ccccc1C(=O)N(Cc1ccccc1C(F)(F)F)[C@H]2c1ccc(CO)cc1 | -0.372 | -1.18 | -0.315 | -0.921 | -0.596 | -0.425 | 0.39 | 0.636 | -0.0876 | 1.11 (inactive) | -0.331 | -2.54 (inactive) | -1.53 (inactive) | 0.0655 (inactive) | -0.416 (inactive) | -0.0961 | -0.182 | -2.38 | -0.727 | -0.875
5 | COc1cc(CO)cc(I)c1O[C@H]1C=C(C(=O)NCCO)C[C@@H](NCc2ccccc2F)[C@@H]1O | 0.271 | 1.17 | 0.0691 | 0.124 | 0.347 | 0.974 | 1.72 | 1.19 | 0.278 | -0.0791 (inactive) | -0.145 | -0.466 (inactive) | -0.251 (inactive) | 9.26 (active) | -1.22 (inactive) | -0.0401 | -0.128 | 0.235 | -0.175 | 0.485
6 | O=c1cccc(-c2cccc(Cl)c2)o1 | 0.417 | 1.11 | 0.682 | 0.2 | -0.0992 | -0.332 | 0.0374 | -0.014 | 0.11 | 0.672 (inactive) | 0.0303 | -1.07 (inactive) | 0.96 (inactive) | 0.631 (inactive) | -1.05 (inactive) | 0.244 | 0.0047 | 0.34 | 0.617 | -0.215
7 | CCOC(=O)[C@@H]1[C@@H]2C(=O)N(CC)C(=O)[C@@H]2C[C@@H]1Sc1ccccc1 | 1.62 | 1.2 | 0.592 | 0.462 | 0.329 | 0.0435 | -1.24 | 0.307 | 0.402 | 1.4 (inactive) | 0.202 | 0.371 (inactive) | -0.868 (inactive) | 0.136 (inactive) | 1.04 (inactive) | 0.603 | 0.0357 | 0.592 | 0.975 | 0.209
8 | CC(C)(C)OC(=O)CC[C@]1(C(=O)NCCN2CCOCC2)N=C(c2ccc(OCCCO)cc2)O[C@H]1c1ccccc1 | 2.21 | 0.358 | 0.75 | 0.955 | -0.0269 | -0.397 | 1.21 | -0.964 | 0.391 | -1.16 (inactive) | 0.298 | 0.268 (inactive) | -0.375 (inactive) | -0.174 (inactive) | -0.266 (inactive) | 0.541 | 0.165 | -0.357 | 0.833 | -1.23
9 | O=C1O[C@@H](c2ccccc2)[C@@H](c2ccccc2)N2[C@@H](c3ccc(O)cc3)[C@]3(C(=O)Nc4ccccc43)[C@@H](C(=O)Nc3nc4ccccc4s3)[C@H]12 | 1.07 | 1.18 | 0.708 | 0.975 | 1.2 | 0.398 | -2.38 | 0.745 | 0.634 | -1.1 (inactive) | 1.09 | -4.19 (inactive) | -1.87 (inactive) | 0.389 (inactive) | -0.0768 (inactive) | 0.243 | -0.128 | 0.0151 | 0.325 | 0.183
